Compounds with a hit are over-represented: about 2.8% of the library has one in this group of screens.
ATXN2 expr inh – Primary qHTS for Inhibitors of ATXN expression; HEK-293 ATXN2-luciferase reporter, luminescence, 24 h; Potency, µM (series often up to 57 µM), actives largely listed as inhibitors; 360,000 compounds, 0.72% hits; AID 1745845, 2022; further: nearly all actives have a fitted effect of over 55% in size
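ATXN2-luciferase reporter cells (luciferase flanked by upstream and downstream ATXN2 gene portions) were treated 24 h at 37 °C with compounds at up to 57 uM. SteadyGlo luminescence gave expression; GF-AFC fluorescence gave viability.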
HTT cytoprotect – qHTS Multiplex Assay to Identify Dual Action Probes in a Cell Model of Huntington: Cytoprotection (ATP); 230,000 compounds, 0.14% hits; AID 1471, 2008; PC12 HTT-Q103 induced, cytoprotection, ATP luminescence, 40 h; Potency, µM (doses to about 56.4 µM), usual class: activators; further: nearly all actives have a fitted effect of over 45% in size
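Stable PC12 Q103-GFP cells in serum-supplemented, phenol red-free DMEM; induction by tebufenozide at 100 nM final; compound dose series; cell viability quantified luminescently from ATP.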
HTT aggregate – qHTS Multiplex Assay to Identify Dual Action Probes in a Cell Model of Huntington: Aggregate Formation (GFP) | AID 1688, 2009 | 220,000 compounds, 1.1% hits | Potency, µM (titrated, usually from 46.1 µM), most hits filed as inhibitors | PC12 HttQ103-GFP aggregates, Acumen cytometry, 40 h; further: nearly all actives have a fitted effect of over 60% in size
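Huntingtin Q103 exon 1–GFP aggregates in induced PC12 cells (100 nM tebufenozide) were quantified by cytometry from lysates, with compounds dosed in titration.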
ATXN viability – Viability Counterscreen for Primary qHTS for Inhibitors of ATXN expression. S2 cells (HEK-293 line with an ATXN2-luciferase reporter) viability, CellTiter-Fluor protease fluorescence, 24 h. Potency, µM (doses to about 56.7 µM), actives largely listed as cytotoxic. 400,000 compounds, 0.49% hits. AID 651635, 2014; further: nearly all actives have a fitted effect of over 40% in size
HepG2 tox – qHTS for Inhibitors of TGF-b: Cytotox Counterscreen. AID 588856, 2011. HepG2 CAGA-GFP viability, ATP luminescence, 18 h. Potency, µM (highest dose often 46.1 µM), usual class: cytotoxic. 410,000 compounds, 0.76% hits
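HepG2 CAGA-GFP cells (1000/well, DMEM with 1% FBS) received compound, then TGF-beta at 500 pg/mL final, and were incubated 18 hours at 37 degrees C. Viability was read by CellTiter-Glo luminescence. Media-only wells were set as complete cell-killing and DMSO as no toxicity.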
TGFb SMAD3 inh – qHTS for Inhibitors of TGF-b; HepG2 CAGA-GFP TGF-b/SMAD3 reporter, GFP fluorescence, 18 h; TGF-beta stimulated, 500 pg/mL final; Potency, µM (highest dose often 46.1 µM), actives largely listed as inhibitors; 410,000 compounds, 1.2% hits; further: nearly all actives have a fitted effect of over 65% in size
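HEPG2 CAGA-GFP reporter cells (1000/well, DMEM with 1% FBS) received compounds, then recombinant TGF-beta at 500 pg/mL final for 18 hours at 37 degrees C. Per-cell GFP summed per well was normalised to unstimulated and stimulated DMSO controls before curve fitting.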
Numbers stand for hits; . = inactive; ? = inconclusive; / = no result shown; ! = not confirmed by another sample; [ ] = remark or other dose. The call rests on the fitted dose curve; in most records, active means well fitted curve in the direction sought with a large enough effect; inconclusive means small, poorly fitted or top-dose-only effect, or another doubt; inactive means no such curve, though single readings can be large; an effect the other way counts as inactive or inconclusive.

SMILES	ATXN2 expr inh	HTT cytoprotect	HTT aggregate	ATXN viability	HepG2 tox	TGFb SMAD3 inh
COc1ccccc1C(=O)NNC1=C(C(=O)C(F)(F)F)CCC1	?	.	.	?	.	?
CN1C=C/C(=C\c2cc[n+](C)c3ccccc23)c2ccccc21	8.44µM	.	7.08µM	?	.	?
O=C(NC(NC(=S)Nc1cccc(Cl)c1)C(Cl)(Cl)Cl)OCc1ccccc1 (stereo not drawn)	?	.	?	?	11µM	6.3µM
C=CCNc1oc(COc2ccc(C)cc2)nc1C#N	.	.	.	.	.	.
CCC1=NN(C(=O)c2ccc(Cl)cc2)C(O)(c2ccc(C)cc2)C1 (stereo not drawn)	.	/	/	.	13µM	11µM
Cc1cnc(-n2ncc(C(=O)NC(C)(C)CO)c2-c2cccs2)nc1-c1ccc(F)cc1	/	/	/	.	/	/
O=[N+]([O-])c1ccc(Nc2nc(NCCN3CCOCC3)nc(Nc3ccc(Cl)cc3)n2)cc1	/	/	/	/	.	?
O=c1[nH]nc(CNc2ccc(O)cc2)c2ccccc12	.	.	?	.	10µM	?
O=C1OCCC1Sc1nnc(-c2ccc(Cl)cc2Cl)o1 (stereo not drawn)	6.3µM	.[10 µM]	.[9.22 µM]	.	.	?
O=C(O)C(Cc1ccccc1)N1C(=O)/C(=C/c2ccccc2)SC1=S (stereo not drawn)	.	.[10 µM]	.	?	.	.
Cc1ccc2[nH]c3c(=O)n(CC(=O)N(CCN(C)C)Cc4ccccc4)ncc3c2c1	.	/	/	.	.	11µM
Cc1ccccc1NC(=O)COC(=O)c1ccc(S(C)(=O)=O)c([N+](=O)[O-])c1	.	.[10 µM]	?	.	10µM!	7.9µM
CN(C)c1ccc(C(=O)Oc2cc(O/N=[N+](\[O-])N(C)C)c([N+](=O)[O-])cc2[N+](=O)[O-])cc1	/	/	/	/	.	?
CCC1CN(CC(=O)NC(C)CO)Cc2cc(OC)ccc2O1 (stereo not drawn)	/	/	/	.	/	/
O=C(c1ccc(Cl)cc1)N1CCC2CC1c1cc(-c3ccccc3)ccc12 (stereo not drawn)	.	/	/	.	.	20µM
CCOC(=O)c1c(C)nc(C)c(C(=O)OCC)c1-c1ccc(OC)cc1	.	.[10 µM]	.[9.22 µM]	.	.	.
Cc1nc(SCc2ccc(F)cc2)n[nH]1	.	/	/	.	.	.
CCN1CCCC1CNCc1cc2c(OC)c(OC)c(OC)cc2nc1N(C)C (stereo not drawn)	/	/	/	.	/	/
Cc1ncc2c(c1CNC(=O)/C=C/c1cccs1)CCN(C(=O)c1cc(C(C)C)on1)C2	/	/	/	.	/	/
CCCCn1c2ccc(F)cc2c2nnc(SCCN(CC)CC)nc21	.	/	/	.	.	.
CS(=O)(=O)c1ccc2nc(NC(=O)c3cccs3)sc2c1	?	.[10 µM]	.	.	10µM	.
COCc1ccc(-c2c(-c3ccsc3)sc3ccccc23)cc1	.	/	/	.	.	.
CC(=O)[C@@H]1[C@H]2[C@H](C(=O)[C@H]3OC[C@@H]2O3)[C@H]2C=Cc3ccccc3N21	/	.[1.9 µM]	/	/	/	/
COc1ccc(C)cc1NC(=O)NC1CC(=O)N(c2ccc3c(c2)OCCO3)C1 (stereo not drawn)	/	/	/	.	11µM	.
Cc1c(C(=O)NC2CCCCCC2)sc2ncnc(NCC3CCCO3)c12 (stereo not drawn)	/	/	/	.	/	/
SMILES	ATXN2 expr inh	HTT cytoprotect	HTT aggregate	ATXN viability	HepG2 tox	TGFb SMAD3 inh
O=C(Nc1cnn(Cc2ccc(F)cc2)c1)C(c1ccccc1)c1ccccc1	.	.[10 µM]	.	.	.	13µM
CC(C)CC(N)c1csc(Nc2cc(Oc3ccccc3)ncn2)n1 (stereo not drawn)	25µM	/	/	/	.	?
Cc1cc(N=Nc2ccccc2C(=O)O)c(C)c(C)c1O	.	.[10 µM]	.[9.22 µM]	13µM	.	.
CCN(CC)c1ccc(N=Cc2ccc(N(CC)CC)cc2O)cc1	?	.	.	?	.	.
OC(c1cc(F)cc(Cl)c1)c1ncc(-c2cccc(C(F)(F)F)c2)[nH]1 (stereo not drawn)	?	/	/	.	.	11µM
O=C(c1cccc(Cl)c1)N1CCN(c2ccc3c(c2)C2CC3CCN2C(=O)OCc2ccccc2)CC1 (stereo not drawn)	.	/	/	?	.	11.2µM
CCOC(=O)c1cc(-c2ccc(F)cc2)n(CCC(=O)NC2CCN(Cc3ccccc3)CC2)c1C	?	.	.	?	13µM	?
COC(=O)[C@@]1(Cc2ccc(F)cc2)[C@H]2c3cc(C(=O)N4CCCC4)n(Cc4ccc(C(F)(F)F)nc4)c3C[C@H]2CN1C(=O)c1ccccc1	.	10µM	.	?	.	.
c1ccc(CSc2ccc(-c3cccs3)nn2)nc1	.	.	0.032µM	.	.	.
O=Cc1cccc(C=O)c1	/	/	/	/	.	.
COc1cc(C(=O)Oc2ccccc2/C=N/NC(=O)c2ccc(Cl)cc2)cc(OC)c1OC	.	.[10 µM]	2.8µM	?	.	7.1µM
Cc1nc(NCc2cnn(C)c2C)sc1-c1ccn(CC2COc3ccccc3O2)n1 (stereo not drawn)	/	/	/	.	/	/
Cc1ccsc1CN1CCc2nnc(CCNC(=O)c3ccc(F)cc3)n2CC1	/	/	/	.	/	/
Nc1ncnc2c1c(-c1ccc(Oc3ccccc3)cc1)cn2C1CCCC1	.	.[1.9 µM]	/	?	.	22.4µM
COc1cc(Cl)cc(/C=N\NC(=O)c2ccc3c(c2)OCO3)c1O	/	/	/	/	.	11µM

Compound activity: PubChem, National Center for Advancing Translational Sciences (NCATS)
